An excerpt weighted towards active compounds, which were near 13% of everything screened.
USP30 inh: blocks human USP30 ubiquitin-rhodamine cleavage; 47,000 compounds, 5.3% hits; Q70CQ3; AID 1645860; purified USP30, Ub-rhodamine cleavage fluorescence; inhibition, % at 25 µM
USP17 block: human USP17-like deubiquitinase inhibition; inhibition, % at 50 µM; 47,000 compounds, 6.5% hits; purified USP17, Ub-rhodamine cleavage fluorescence, 3 h; AID 1645855
USP8 block: human USP8 deubiquitinase inhibition | 47,000 compounds, 4.2% hits | inhibition, % at 20 µM | purified USP8, Ub-rhodamine cleavage fluorescence, 30 min | P40818
USP28 block: human USP28 deubiquitinase inhibition | Q96RU2 | purified USP28, Ub-rhodamine cleavage fluorescence, 30 min | inhibition, % at 25 µM | 47,000 compounds, 3% hits | AID 1645857
OTUD3 block: blocks human OTUD3 ubiquitin-rhodamine cleavage. 47,000 compounds, 0.7% hits. inhibition, % at 25 µM. Q5T2D3. AID 1645858. purified OTUD3, Ub-rhodamine fluorescence, 2 h
* marks the source's active call; other numbers are inactive results. Rule as the data show it: active = inhibition above about 30%; inactive = the rest.

What do the screens show for `CC(NC(=O)c1cn(C)c2ncccc12)c1ccccn1` (stereo not given)?
USP30 inh: -16.2; USP17 block: -4.3; USP8 block: -1.9; USP28 block: -7.4; OTUD3 block: -0.8

How did CC(C)C1OC(=O)C(Cc2ccccc2)N(C)C(=O)C(C(C)C)OC(=O)C(Cc2ccccc2)N(C)C(=O)C(C(C)C)OC(=O)C(Cc2ccccc2)N(C)C1=O (stereo not given) do in these assays?
USP30 inh: 0.9; USP17 block: -4.8; USP8 block: 3.9; USP28 block: -11.3; OTUD3 block: -7.8

Results for COc1c(Cl)ccc2c(=O)c3c(oc12)C1=C2[C@@H](OCO1)[C@@H](OC)c1cc4c(c(O)c1[C@@]2(O)[C@H]3O)C(=O)N(C)[C@H](OC)[C@@H]4O ?
USP30 inh: 59.9*; USP17 block: 12.4; USP8 block: -16.7; USP28 block: 43.3*; OTUD3 block: 31.7*

Results for CN1C(=O)[C@]23CC4=CC=C[C@H](O)[C@H]4N2C(=O)[C@@]1(CO)SS3 ?
USP30 inh: 50.5*; USP17 block: -18.2; USP8 block: -8.2; USP28 block: -16.3; OTUD3 block: -11.3

Results for Cc1[nH]nc2c1C(c1cccc(F)c1)SCC(=O)N2 (stereo not given) ?
USP30 inh: -1.6; USP17 block: -3.4; USP8 block: 2.8; USP28 block: -5.2; OTUD3 block: -5.7

How did CCCCNC(=O)c1cc2cccnc2n(Cc2ccccc2)c1=O do in these assays?
USP30 inh: 23.6; USP17 block: 69.3*; USP8 block: -7.4; USP28 block: 27.7; OTUD3 block: 9.6

Results for CCN1CCC2(COCc3c(C)nc(NCC4CC4)nc32)C1 (stereo not given) ?
USP30 inh: -61.2; USP17 block: -4.6; USP8 block: -12.6; USP28 block: -6.6; OTUD3 block: -10.8

What do the screens show for `O=C1NCC2(CCCN(Cc3cccnc3)C2)Oc2ccccc21` (stereo not given)?
USP30 inh: 25.5; USP17 block: 14.9; USP8 block: 17.9; USP28 block: 13.1; OTUD3 block: 20.7

What do the screens show for `CC(C)[C@@H]1NC(=O)[C@H](C)OC(=O)[C@@H](C(C)C)NC(=O)[C@@H](C(C)C)OC(=O)[C@H](C(C)C)NC(=O)[C@H](C)OC(=O)[C@@H](C(C)C)NC(=O)[C@@H](C(C)C)OC(=O)[C@H](C(C)C)NC(=O)[C@H](C)OC(=O)[C@@H](C(C)C)NC(=O)[C@@H](C(C)C)OC1=O`?
USP30 inh: 0.1; USP17 block: -8.0; USP8 block: 5.3; USP28 block: -7.6; OTUD3 block: -11.4

Results for O=c1c2ccccc2nc(CSc2cccc(Cl)c2Cl)n1-c1ccccc1 ?
USP30 inh: 12.0; USP17 block: 6.3; USP8 block: 30.4*; USP28 block: -4.3; OTUD3 block: 9.2

What do the screens show for `COc1ccccc1-c1cc([C@H]2CN3CC[C@H]2C[C@@H]3CN)n(C)n1`?
USP30 inh: -199.1; USP17 block: 0.1; USP8 block: 54.2*; USP28 block: -71.5; OTUD3 block: -47.4

Results for N#Cc1ccc(COC(=O)C(O)(c2ccccc2)c2ccccc2)cc1 ?
USP30 inh: 9.6; USP17 block: 17.0; USP8 block: 5.0; USP28 block: 20.3; OTUD3 block: 11.3

How did O=C(CNC(=O)OCc1ccccc1)Nc1ccc(Br)cc1C(=O)c1ccccc1Cl do in these assays?
USP30 inh: -6.0; USP17 block: 77.1*; USP8 block: 0.9; USP28 block: -2.1; OTUD3 block: 14.4

Results for Cc1ccccc1SCc1nc2ccccc2c(=O)n1-c1cccc(C(F)(F)F)c1 ?
USP30 inh: 10.4; USP17 block: 11.3; USP8 block: 18.5; USP28 block: 6.0; OTUD3 block: 11.3

How did COc1ccc(-c2cc([C@H]3CN4CC[C@H]3C[C@@H]4CO)n(C)n2)cc1OC do in these assays?
USP30 inh: 19.5; USP17 block: 7.0; USP8 block: -1.6; USP28 block: 7.4; OTUD3 block: 10.4

Results for Cc1ccc2nc(COC(=O)C(O)(c3ccccc3)c3ccccc3)cc(=O)n2c1 ?
USP30 inh: -55.9; USP17 block: -1.8; USP8 block: 40.1*; USP28 block: 10.8; OTUD3 block: -4.1

How did O=C(CNC(=O)c1ccccc1Br)Nc1ccc(Br)cc1C(=O)c1ccccc1 do in these assays?
USP30 inh: 43.4*; USP17 block: 21.7; USP8 block: 4.2; USP28 block: 13.9; OTUD3 block: 15.0

How did CC1CC[C@@]2(NC1)O[C@H]1C[C@H]3[C@@H]4CC=C5C[C@@H](O)CC[C@]5(C)[C@H]4CC[C@]3(C)[C@H]1[C@@H]2C (stereo not given in full) do in these assays?
USP30 inh: 37.6*; USP17 block: 51.7*; USP8 block: -5.3; USP28 block: 31.2*; OTUD3 block: 13.7

Results for O=C(NC[C@H]1OC[C@@H]2CCN(Cc3nccs3)C[C@@H]21)c1ccno1 ?
USP30 inh: -12.4; USP17 block: -4.7; USP8 block: -37.3; USP28 block: -14.2; OTUD3 block: -5.2

How did CC(C)=CCCC1(C)C=Cc2c(O)c3c(c(CC=C(C)C)c2O1)O[C@]12C(=C[C@@H]4CC1C(C)(C)O[C@@]2(C/C=C(/C)C(=O)O)C4=O)C3=O (stereo not given in full) do in these assays?
USP30 inh: 37.0*; USP17 block: 82.2*; USP8 block: 70.2*; USP28 block: 89.6*; OTUD3 block: 76.8*

What do the screens show for `O=C(CN1CC=C(c2ccccc2)CC1)Nc1ccc2c(c1)OCO2`?
USP30 inh: 15.2; USP17 block: 10.1; USP8 block: 8.2; USP28 block: 7.8; OTUD3 block: 7.7

How did Cc1cccc(COc2ccc(C3SCC(=O)Nc4n[nH]c(C)c43)cc2)c1 (stereo not given) do in these assays?
USP30 inh: 20.7; USP17 block: 56.1*; USP8 block: 85.5*; USP28 block: 12.6; OTUD3 block: 13.2

Results for Oc1ccc2cc(Br)ccc2c1CN1CC=C(c2ccccc2)CC1 ?
USP30 inh: 12.9; USP17 block: 9.0; USP8 block: 43.5*; USP28 block: 7.7; OTUD3 block: 6.7

Results for CO[C@H]1CC[C@H](O)c2c1oc1c3c4c(c(O)c1c2=O)-c1c(cc2cc(C)n(N)c(=O)c2c1O)C[C@@H]4OCO3 ?
USP30 inh: -29.4; USP17 block: 27.9; USP8 block: 2.2; USP28 block: 8.1; OTUD3 block: 6.5

What do the screens show for `COc1c(Cl)ccc2c(=O)c3c(O)c4c5c(c3oc12)OCO[C@H]5[C@@H](OC)c1cc2c(c(O)c1-4)C(=O)N(C)[C@H](OC)[C@@H]2O`?
USP30 inh: 64.2*; USP17 block: -11.9; USP8 block: 6.1; USP28 block: 49.0*; OTUD3 block: 22.9

What do the screens show for `COc1cccc2oc3c4c(cc(OC)c3c(=O)c12)OC1OC=CC41O` (stereo not given)?
USP30 inh: -36.6; USP17 block: 10.7; USP8 block: -1.9; USP28 block: 10.7; OTUD3 block: -1.2

Screening data deposited in PubChem BioAssay by Buhrlage Lab, Dana-Farber Cancer Institute and Novartis Institutes for BioMedical Research (Cambridge, Mass).
